The sample as a whole holds a higher share of hits than the screen did.
Pf Dd2 inh = inhibitors of Plasmodium falciparum Dd2 growth. P. falciparum Dd2 growth, SYBR Green, 72 h. Potency, µM (titrated, usually from 28.9 µM), without a hit: at the highest dose activity, negative = inhibition, actives largely listed as inhibitors. actives 4.3% (n = 120,000). AID 1347417; active means well fitted inhibition curve with a large enough effect;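 further: plate controls were DMSO vehicle for no effect and reference drug for full effect; nearly all actives have a fitted effect of over 65% in size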
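Infected erythrocytes (Dd2, 0.3% parasitemia, 2.5% hematocrit final) are added to compound in RPMI-1640/Albumax II medium, grown 72 h at 37C in low oxygen, then lysed with saponin/Triton-X containing SYBR Green and read by fluorescence.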
Numbers without * were called inactive; [ ] = dose if it differs, or a comment. Potency means the concentration at half of the fitted maximal effect.

Screening COc1ccc(NC(=O)Cn2cccc2-c2nc(-c3ccccc3)no2)cc1 returned Pf Dd2 inh 3.2µM*.
`Cc1noc(C)c1S(=O)(=O)N1CCCC(Cc2noc(-c3ccncc3)n2)C1` (stereo not given) gave Pf Dd2 inh -5%.
`CCN(CC)c1ccc(C(=O)N2CCC(c3ccncc3)CC2)cc1` gave Pf Dd2 inh 57%[5.79 µM].
`CC(C)CNC(=O)CN1CCOc2c(O)cc(-c3cccc(Cl)c3)cc2C1` gave Pf Dd2 inh 10µM*.
Screening CCc1nc2c(c(-c3ccc(OC)cc3)n1)CCN(Cc1cccc(NC(C)=O)c1)CC2 returned Pf Dd2 inh 13µM*.
`O=C(CC(c1ccccc1)c1ccccc1Cl)N1CCCC1` (stereo not given) gave Pf Dd2 inh -10%.
COCCN1C(=O)CS(=O)C12CCN(S(=O)(=O)c1ccc(F)cc1)CC2 (stereo not given) was read as Pf Dd2 inh 5%.
`Cc1nn2c(c1-c1ccccc1C(C)C)N(C(=O)Cc1ccc(O)cc1)CCC2` gave Pf Dd2 inh inactive.
Cc1ccc(-c2cn3c(n2)CO[C@@H](CNS(C)(=O)=O)C3)cc1 was read as Pf Dd2 inh -1%[44.1 µM].
For O=C(NCc1nnc2ccc(-c3ccc(Cl)cc3)nn12)c1cc(F)ccc1Cl the results were Pf Dd2 inh -18%.
Screening O=C(c1cccs1)N(Cc1cccnc1)c1nc2c(F)cc(F)cc2s1 returned Pf Dd2 inh inactive.
O=C(C1CCN(c2nc(-c3ccccc3)nc3c2CCC3)CC1)N1CCNCC1 was read as Pf Dd2 inh 13µM*.
`CCOc1ccc2c(n1)CCN(C(=O)c1ccc(OC)cc1)C2` gave Pf Dd2 inh -8%.
Screening CC(=O)NC1(C)CCN(Cc2cccc(-c3ccc(N4CCOCC4)cc3)c2)C1 (stereo not given) returned Pf Dd2 inh -3%[44.1 µM].
For CN(C)C(=O)N1CCCn2nc(CNC(=O)C(=O)c3ccco3)cc2C1 the results were Pf Dd2 inh -7%.
`Cc1cccc(Cn2c(SCc3ccc(C(=O)NCCc4ccccc4)cc3)nc3cccnc32)c1` gave Pf Dd2 inh 11µM*.
CCOCCc1nc(C2CCOC2)nn1C1CCCCC1 (stereo not given) was read as Pf Dd2 inh -3%.
For COc1cccc(-c2ccccc2NC(=O)C2CCN(CC=C(C)C)CC2)c1 the results were Pf Dd2 inh 5.6µM*.
For Cc1ccccc1CNC(=O)C1CCN(C(=O)N2CC3CC(C2)[C@H]2CCCC(=O)N2C3)CC1 (stereo not given in full) the results were Pf Dd2 inh inactive.
`CCN1C(=O)C2(CCN(S(=O)(=O)Cc3ccc(Cl)cc3)CC2)c2ccccc21` gave Pf Dd2 inh inactive.
`Cc1cnc(CC2CCNC2)n1CC1CC1` (stereo not given) gave Pf Dd2 inh -14%.
Screening Cc1cc(NC(=O)N2CCCC(Cn3cnc4cccnc43)C2)ccc1Br (stereo not given) returned Pf Dd2 inh 8.9µM*.
`COC(=O)CNC(=O)c1cc(-c2ccc(Cl)cc2Cl)c2cnn(C)c2n1` gave Pf Dd2 inh 19%.
`CS(=O)(=O)N1CCC(C2CCN(Cc3ccncc3)C2)CC1` (stereo not given) gave Pf Dd2 inh -2%.
Screening CCOc1cc(-c2ccc(OC(=O)c3ccccc3Cl)c(OC)c2)cc(=O)c2c(C)oc(C)c12 returned Pf Dd2 inh -12%.
CCC(=O)N1CCc2cc(Br)cc(S(=O)(=O)CCC(=O)Nc3cccc(CC)c3)c21 was read as Pf Dd2 inh inactive.
For Cn1cc(S(=O)(=O)N2Cc3ccccc3C[C@H]2C(=O)NC(C)(C)C)cn1 the results were Pf Dd2 inh 1%.
For COc1ccc(Nc2nc3c(S(=O)(=O)c4ccccc4)nnn3c3ccc(Cl)cc23)cc1OC the results were Pf Dd2 inh 7%.
For OC(c1nc(Nc2ccc(Cl)cc2)n[nH]1)C1CC1 (stereo not given) the results were Pf Dd2 inh inactive.
COC1CCN(S(=O)(=O)N2CCCC(C)(c3ccccc3)C2)CC1 (stereo not given) was read as Pf Dd2 inh 4%.
CCN(CC)S(=O)(=O)c1cccc(C(=O)Nc2ccccc2C(=O)Nc2ccc(Cl)cc2)c1 was read as Pf Dd2 inh 10µM*.
Screening c1cc(-c2cc3c(ccn3Cc3ccncc3)c(N3CCOCC3)n2)c2[nH]ncc2c1 returned Pf Dd2 inh -25%[44.1 µM].
O=C(CC1CCCN(c2cnn(CC3CC3)c(=O)c2)C1)N1CCN(c2ccccc2)CC1 (stereo not given) was read as Pf Dd2 inh -11%.
For CCN(C)C(=O)CCc1c(C)nn(-c2cccc(C)c2)c1Oc1ccccc1 the results were Pf Dd2 inh inactive.
For COCCn1cnnc1CCNC(=O)c1oc2cc(OC)ccc2c1C the results were Pf Dd2 inh -22%.
`Cc1ccc(-c2c(C(=O)N3CCN(c4cccc(C)c4)C(C)C3)oc(=O)c3ccccc23)cc1` (stereo not given) gave Pf Dd2 inh 4.5µM*.
COc1ccc(NC(=O)Cn2c(N(C)Cc3ccccc3)nc(C)cc2=O)cc1Cl was read as Pf Dd2 inh -4%.
`Cc1ccc(CNC(=O)N2c3ccccc3CC2c2nc(C3CC3)no2)cc1` (stereo not given) gave Pf Dd2 inh 7%[5.79 µM].
For Cc1ccc(N2C(=O)CSC23C(=O)N(CC(=O)NCCc2ccccc2)c2ccccc23)cc1 (stereo not given) the results were Pf Dd2 inh -15%.
For CN1CCC2(CC1)CN(C(=O)c1cncc(Br)c1)Cc1ccccc1O2 the results were Pf Dd2 inh -3%.
CCOC(=O)c1c(C)oc2nc(C)nc(NCC3CCN(Cc4cc(C)ccc4C)CC3)c12 was read as Pf Dd2 inh -3%.
`Cc1ccc(-n2c(C3CCN(C(=O)c4ccc5ccccc5n4)CC3)n[nH]c2=O)cc1` gave Pf Dd2 inh -8%.
Screening Cc1ccc2c(CN3CCN(Cc4ccccc4Cl)CC3)cc(=O)oc2c1 returned Pf Dd2 inh inactive.
`O=C(c1cccc(Cl)c1)N1CCn2c(nn(-c3ccc(F)cc3)c2=O)C1` gave Pf Dd2 inh -2%.
CCn1c2ccccc2c2cc(NC(=O)COc3cccc(C)c3)ccc21 was read as Pf Dd2 inh inactive.
For CCOC(=O)c1ccc(NC(=O)CSc2nc3c(c(=O)[nH]2)CN(Cc2ccccc2)CC3)cc1 the results were Pf Dd2 inh -10%.
For Cc1cccc2nc(CNC(=O)c3cc(COc4ccc(F)cc4F)on3)cn12 the results were Pf Dd2 inh -13%.
Screening Cc1c(C(=O)OC2CCC(C)CC2)[nH]c2c1C(=O)CC(c1ccccc1Cl)C2 (stereo not given) returned Pf Dd2 inh -27%.
`Cc1cnn(Cc2c(C(=O)N3C[C@@H](C(N)=O)[C@H](c4n[nH]c(C)n4)C3)noc2C)c1` gave Pf Dd2 inh -10%.
O=C(c1cc(F)ccc1F)N1CCCN(CCc2ccccc2)c2ccccc21 was read as Pf Dd2 inh inactive.
Screening CCN(Cc1c(O)cccc1OC)CC1CCN(CCc2ccccc2C)CC1 returned Pf Dd2 inh 16µM*.
Screening Cc1cccc(NC(=O)N2CCC(CN3CCC(C)CC3)CC2)c1C returned Pf Dd2 inh -11%.
Screening CC(C)n1cnnc1CC1CCCN(C(=O)COc2ccccc2)C1 (stereo not given) returned Pf Dd2 inh 2%.
Screening CC(=O)NC1(C)CCN(c2cccc(C(F)(F)F)c2)CC1 returned Pf Dd2 inh -19%[44.1 µM].

High-throughput results as filed in PubChem BioAssay.
